# From PubChem
# Hits are enriched below; roughly 7.9% of the tested compounds scored in any of these assays.
# LASV entry inh: blocks Lassa virus binding to or entry into cells | Lassa virus pseudotype entry inhibition, cell reporter | Potency, µM (titrated, usually from 37.9 µM), for the others: at the highest dose activity change, negative = inhibition, most hits filed as inhibitors | hit rate 1.2% among 300,000 | AID 540256; calls by dose curve; tested in HEK293 cells; note: potency is the fitted concentration of half-maximal effect; nearly all actives have a fitted effect of over 50% in size
# HCV inhibitor: HCV inhibition. Huh7.5.1 HCVcc-Cre infection, luciferase reporter, 44 h. Potency, µM (doses to about 41.8 µM), for the others: at the highest dose activity change, negative = inhibition, hits mostly inhibitors. hit rate 3.4% among 340,000; active = well fitted inhibition curve with a large enough effect; inconclusive = small, poorly fitted or top-dose-only effect, or another doubt; inactive = no such curve, though single readings can be large or run the other way; note: potency is the fitted concentration of half-maximal effect
#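 Compounds are dispensed onto cells plated 4 h earlier at 1,000 per well, with HCVcc-Cre virus (about 0.5 moi) added next. Following 44 h of culture, luminescent signal is measured for 15 sec after 15 min with substrate at room temperature.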
# MARV entry inh: inhibitors of Marburg virus binding or cell entry; Potency, µM (highest dose often 37.8 µM), inactives show at the top dose activity change, negative = inhibition, usual class: inhibitors; hit rate 1.8% among 300,000; Marburg virus pseudotyped entry inhibition, cell reporter; calls by dose curve; tested in HEK293 cells; note: potency is the fitted concentration of half-maximal effect
# HCMV antiviral: human cytomegalovirus inhibition; hit rate 4.5% among 410,000; activity change, negative = inhibition, % at 57.5 µM; AID 1259415; HFF cells, HCMV-luciferase reporter, 72 h; stronger effect = lower value; in the data active = activity change below about -60%; inconclusive = no clear call, values can overlap the other calls; inactive = above about -39%
#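 Screen run at 2 compound doses on HFFs infected with reporter HCMV, MOI 1 PFU/cell. Luciferase activity from cell lysates at 72 h post infection gave inhibition relative to buffer-only and Salinomycin wells.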
# FMDV inh: antivirals against foot and mouth disease virus | FMDV antiviral cell-based qHTS | Potency, µM (series often up to 57.9 µM), for inactives: at the top dose activity change, negative = inhibition, hits mostly inhibitors | hit rate 1.2% among 410,000 | AID 1159524; calls by dose curve; tested in HEK293T cells; note: read-out not given here; potency is the fitted concentration of half-maximal effect; nearly all actives have a fitted effect of over 45% in size
# Numbers without * were called inactive; ? = inconclusive; · = no result shown; [ ] = another dose, or the depositor's remark. % is set by controls: 0 for no effect and ±100 for the full control effect.
SMILES,LASV entry inh,HCV inhibitor,MARV entry inh,HCMV antiviral,FMDV inh
Cc1ccccc1CNc1ccc(C(CC(N)=O)NC(=O)c2ccccc2)cc1[N+](=O)[O-] (stereo not given),·,11.2µM*,·,?,-13.1%
COc1cc(OC)c(OC)cc1CNCCCSc1nnnn1C,-3.5%[46.1 µM],·,4.2%[46.1 µM],1.7,-11.8%
CC(C)[C@@H](C(=O)NC1CCN(Cc2ccccc2)CC1)N1C(=O)N2CCc3c([nH]c4ccccc34)[C@@]2(C)C1=O,·,-52.2%,·,-65.2*,-27.7%
COc1ccc(NC(=O)c2cc(-c3ccc(F)cc3OC)n[nH]2)c(OC)c1,·,·,·,41.0,-22.7%
N=c1ccn(Cc2cccc(F)c2)cc1,3.8%,3.16µM*,-3.8%,?,?
Cc1nn(-c2ccccc2)c(C)c1/C=N/NC(=O)CSc1nnc(SCc2ccc(Cl)cc2)s1,9.2µM*,14.1µM*,?,35.6,?
CCn1nc(C)c(CN2CCc3c([nH]c4ccccc34)C2c2ccc(F)c(OC)c2)c1C (stereo not given),23.1%[46.1 µM],?,?,-76.0*,-8.6%
O=C(COc1ccccc1)Nc1nc(-c2ccc(S(=O)(=O)N3CCOCC3)cc2)cs1,?,?,?,-38.0,14.1µM*
CCOc1ccc(NC(=O)C(=O)NCCc2sc(-c3ccc(C)cc3)nc2C)cc1,3.0%[46.1 µM],·,·,29.3,-17.1%
Cc1nnn(C23CC4CC(CC(C4)C2)C3)n1,4.0%,7.7%,2.2%,20.5,0.9%
CCn1cc(CN2CCc3c([nH]c4ccccc34)C2c2ccc(F)c(OC)c2)c(C)n1 (stereo not given),-0.2%[46.1 µM],-24.3%,?,3.0,-23.7%
NC(=O)CC(NC(=O)c1ccccc1)c1ccc(N2CCC(Cc3ccccc3)CC2)c([N+](=O)[O-])c1 (stereo not given),·,?,·,-67.2*,?
O=c1c2ccccc2nc(COc2ccccc2)n1/N=C/c1ccc(O)cc1O,·,?,·,-95.9*,-14.8%
Cn1ccc2cc(S(=O)(=O)N3CCN(C(=O)Nc4ccccc4F)CC3)ccc21,-17.8%[46.1 µM],·,·,6.0,-3.1%
O=C(N/N=C/c1ccc(O)c(O)c1)c1ccc(-n2cnnn2)cc1,·,?,·,3.7,-5.0%
CC12CNCC(C)(CN(C(c3ccccc3)c3ccccc3)C1)C2,20µM*,?,?,?,?
O=C(NCc1ccc(OC(F)(F)F)cc1)c1cc(-c2ccccc2)nn1CC1CC(c2cccnc2)=NO1 (stereo not given),·,?,·,-67.1*,-9.9%
O=C(Nc1ccccc1C(F)(F)F)c1ccc2oc(=O)c(S(=O)(=O)c3ccc(F)cc3)cc2c1,-12.2%[46.1 µM],·,2.0%[46.1 µM],-1.9,28.2µM*
O=C(CNC(=O)c1ccccc1)N/N=C/c1cccs1,-3.6%[46.1 µM],13.5%,2.3%[46.1 µM],?,5.6%
CCOC(=O)c1sc2nc(C)cc(-c3ccccc3)c2c1N,-4.2%,?,-8.8%,?,0.0%
C[C@@H](C(=O)NC1CCCCC1)N1C(=O)N2CCc3c([nH]c4ccccc34)[C@@]2(C)C1=O,·,0.562µM*,·,9.9,?
CCOC(=O)/C=C/[C@H](CCCCOCc1ccccc1)NC(=O)C(F)(F)F,·,·,·,8.7,·
CSc1nc(N(C)NC(=O)c2ccc(F)cc2)c2ccccc2n1,?,?,1.26µM*,-29.9,-5.3%
COC(=O)N[C@@H](C=Cc1ccccc1)C[N+](=O)[O-],·,·,7.3%[14.2 µM],·,·
CCc1ccc(-n2c(N3CCN(c4cccc(Cl)c4)CC3)nc3ccccc3c2=O)cc1,-18.1%[46.1 µM],·,?,-14.2,0.0%
SMILES,LASV entry inh,HCV inhibitor,MARV entry inh,HCMV antiviral,FMDV inh
O=C(NC(C(=O)N/N=C/c1ccccc1)c1n[nH]c(=O)c2ccccc12)c1ccccc1 (stereo not given),1.8%,?,?,21.7,-2.7%
O=C(CCc1ccc(S(=O)(=O)N2CCOCC2)cc1)Nc1nc(COc2ccccc2)cs1,-19.6%,?,20.6µM*,-92.5*,14.1µM*
COc1ccc(-c2cn3cccnc3n2)cc1NC(=O)Nc1cc(C)ccc1C,?,·,?,-69.4*,5.3%
C=C[C@@H]1c2cc(C)ccc2N(S(=O)(=O)c2ccc(C)cc2)[C@H](c2ccc(OC(C)=O)cc2)C1(C#N)C#N,·,8.91µM*,·,-97.4*,0.0%
CCOC(=O)c1cc(-c2ccccc2)n(CCCC(=O)Nc2cccc(Cl)c2C)c1C,?,·,·,0.0,-13.5%
COc1ccccc1CN1CCCCC1c1cccnc1 (stereo not given),-6.0%,-7.4%,33.7%,-86.3*,8.0%
CCc1ccc(C2=C(C)C(N3CCC(C(=O)Nc4ccc(F)cc4)CC3)=NS2(=O)=O)cc1,?,·,·,-33.1,-21.5%
